# Screening results: PubChem, NMMLSC
# Sampled rows, rich in hits. Any-hit rate of the full collection: about 1.2%.
# AGP1 TOR yeast = modulators of AGP1-GFP expression in yeast TOR pathway, primary screen, cell-based, multiplex flow cytometry, S. cerevisiae, MLPCN library; hit rate 0.02% among 320,000; 3 h; GFP as percent of DMSO wells; GFP response vs DMSO, % at 10 µM; AID 2066, 2009;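 active = GFP response relative to DMSO above a set limit, near screen average plus 3 SD, cut at about 150% in these data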;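 note: median GFP channel fluorescence of the gated AGP1 strain per well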
# RPL19A-GFP yeast = RPL19A-GFP expression modulators in yeast, primary screen, cell-based, S. cerevisiae, multiplex flow cytometry, MLPCN; percent response vs DMSO, % at 10 µM; hit rate 0.3% among 330,000; S. cerevisiae RPL19A-GFP strain, 3 h; stronger effect = lower value; AID 2025, 2009;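 active = percent response vs DMSO below 50%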;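 note: median channel GFP fluorescence of the barcoded RPL19A-GFP strain; ratio of sample median GFP to plate DMSO average so 100% = DMSO; lower means less RPL19A-GFP as with rapamycin TOR inhibition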
# LAP4-GFP MLPCN = modulators of LAP4-GFP expression in yeast, primary screen, S. cerevisiae, multiplex flow cytometry, MLPCN library; hit rate 0.34% among 320,000; 3 h; median GFP as percent of DMSO wells; GFP response vs DMSO, % at 10 µM;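 active = GFP response vs DMSO above a set limit, about the screen mean plus 3 SD, cut at about 150% in these data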
# CIT2 TOR yeast = modulators of CIT2-GFP expression in yeast, primary screen, S. cerevisiae, GFP fusion, multiplex flow cytometry, MLPCN library; hit rate 0.065% among 320,000; GFP response vs DMSO, % at 10 µM; S. cerevisiae CIT2-GFP strain, 3 h; 100 means same as DMSO wells;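 active = GFP response relative to DMSO above a set limit, near the screen mean plus 3 SD, cut at about 150% in these data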;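 note: ratio of well median GFP fluorescence to mean of DMSO wells on the plate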
# MEP2-GFP yeast = modulators of MEP2-GFP levels in yeast, primary screen, S. cerevisiae, multiplex flow cytometry, MLPCN library | S. cerevisiae MEP2-GFP strain, 3 h; 100% = DMSO control level | GFP response vs DMSO, % at 10 µM | hit rate 0.51% among 330,000 | AID 2016, 2009;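 active = GFP response versus DMSO above a set limit, roughly screen mean plus 3 SD, cut at about 180% in these data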;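 note: median GFP fluorescence of the barcode-gated MEP2-GFP cells per well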
# Pemphigus Ab inh = inhibitors of pemphigus antibody binding to DSG3, primary screen, biochemical, bead-based, flow cytometry, scFv-GFP | binding (percent of control), % at 10 µM | hit rate 0.48% among 310,000 | AID 588358, 2011 | DSG3-coupled beads, scFv-anti-DSG3-GFP binding; stronger effect = lower value | Desmoglein-3 (Homo sapiens), P32926;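 active = binding more than 3 SD below its plate's average and above zero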
# Target sequence (P32926 whole entry, looked up): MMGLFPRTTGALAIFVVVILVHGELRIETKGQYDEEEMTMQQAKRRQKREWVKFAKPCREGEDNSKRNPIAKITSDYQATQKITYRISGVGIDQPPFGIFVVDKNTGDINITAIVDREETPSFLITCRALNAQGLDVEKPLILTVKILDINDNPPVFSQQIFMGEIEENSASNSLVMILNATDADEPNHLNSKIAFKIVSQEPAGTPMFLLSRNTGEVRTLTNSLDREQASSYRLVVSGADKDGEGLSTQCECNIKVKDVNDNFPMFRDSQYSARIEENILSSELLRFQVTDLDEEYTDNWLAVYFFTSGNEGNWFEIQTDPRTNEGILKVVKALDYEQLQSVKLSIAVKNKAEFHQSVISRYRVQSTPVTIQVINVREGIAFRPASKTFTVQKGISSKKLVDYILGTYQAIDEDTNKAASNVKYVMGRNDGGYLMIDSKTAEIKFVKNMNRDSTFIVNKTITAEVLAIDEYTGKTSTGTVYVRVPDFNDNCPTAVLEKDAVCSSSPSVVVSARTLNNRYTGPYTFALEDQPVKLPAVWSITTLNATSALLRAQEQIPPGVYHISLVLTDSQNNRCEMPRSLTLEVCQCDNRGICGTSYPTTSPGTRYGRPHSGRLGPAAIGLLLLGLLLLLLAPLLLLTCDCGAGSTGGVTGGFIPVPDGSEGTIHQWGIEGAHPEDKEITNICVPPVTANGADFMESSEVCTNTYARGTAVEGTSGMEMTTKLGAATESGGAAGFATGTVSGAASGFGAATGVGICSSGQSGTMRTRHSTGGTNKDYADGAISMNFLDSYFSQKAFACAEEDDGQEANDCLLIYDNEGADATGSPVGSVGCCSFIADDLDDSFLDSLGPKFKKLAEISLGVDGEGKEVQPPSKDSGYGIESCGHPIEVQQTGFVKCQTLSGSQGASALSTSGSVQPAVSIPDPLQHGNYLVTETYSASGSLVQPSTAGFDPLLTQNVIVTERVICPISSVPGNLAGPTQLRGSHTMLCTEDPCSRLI
# LAP4-GFP pick2 = LAP4-GFP expression modulators in yeast, confirmation, cell-based, second cherry pick, flow cytometry. shares compounds with LAP4-GFP MLPCN. S. cerevisiae LAP4-GFP strain, 3 h. GFP response vs DMSO, % at 10 µM. hit rate 20% among 590;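 active = GFP signal as percent of the solvent control above about 150%, meaning raised reporter expression, limit read from the data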;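 note: ratio of well median GFP fluorescence to plate DMSO mean so 100% = DMSO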
# MEP2-GFP pick2 = modulators of MEP2-GFP levels in yeast, confirmation, S. cerevisiae, flow cytometry GFP, second cherry picks. shares compounds with LAP4-GFP MLPCN. S. cerevisiae MEP2-GFP strain, 3 h. GFP response vs DMSO, % at 10 µM. hit rate 10% among 590. AID 2622, 2010;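 active = GFP signal above 150% of the solvent control wells, that is a rise of more than half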;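 note: median channel GFP fluorescence of all gated yeast cells per well; ratio of median GFP to plate DMSO average so 100% = DMSO level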
# RPL19A-GFP pick2 = RPL19A-GFP modulators in TOR pathway yeast, confirmation, cell-based, S. cerevisiae, flow cytometry, second cherry pick. S. cerevisiae RPL19A-GFP strain, 3 h; stronger effect = lower value; 100% means same as DMSO wells. shares compounds with LAP4-GFP MLPCN. GFP response vs DMSO, % at 10 µM. hit rate 3% among 590. AID 2623, 2010;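 active = under 65% GFP response relative to DMSO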;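 note: median GFP channel fluorescence per well over the all cells gate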
# CIT2 GFP CP2 = modulators of CIT2-GFP expression in yeast, confirmation, flow cytometry, second cherry pick, single plex | shares compounds with LAP4-GFP MLPCN | S. cerevisiae CIT2-GFP strain, 3 h; DMSO control wells read 100% | GFP response vs DMSO, % at 10 µM | hit rate 8% among 590 | AID 2624, 2010;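 active = GFP response vs DMSO above about 150%, limit read from the data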;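 note: median green fluorescence per well over all gated yeast cells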
# AGP1 GFP CP2 = AGP1-GFP expression modulators, hit retest, confirmation, cell-based, flow cytometry, S. cerevisiae, cherry pick set 2. percent response vs DMSO, % at 10 µM. 590 tested, under 10 active. S. cerevisiae AGP1-GFP strain, 3 h. shares compounds with LAP4-GFP MLPCN. AID 2643, 2010;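 active = over 150 percent of DMSO response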;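 note: median GFP channel fluorescence over all cells without mother daughter split; sample median GFP divided by mean DMSO control so 100% equals DMSO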
# Yeast autofluor = compound autofluorescence in yeast s288c, dose response, artefact control for yeast TOR pathway GFP screen, s288c strain; 610 tested, under 10 active; S. cerevisiae s288c, 520 nm autofluorescence, flow cytometry, 3 h; stronger effect = higher value; zero means same as solvent-only cells; AID 2757, 2010; fluorescence change (kMESF span) at 33 µM; shares compounds with LAP4-GFP MLPCN;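 active = fluorescence span over the dose series, or activity score, above about 33, limit read from the data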
# Numbers without * were called inactive; i = inactive; . = no result given.
SMILES,AGP1 TOR yeast,RPL19A-GFP yeast,LAP4-GFP MLPCN,CIT2 TOR yeast,MEP2-GFP yeast,Pemphigus Ab inh,LAP4-GFP pick2,MEP2-GFP pick2,RPL19A-GFP pick2,CIT2 GFP CP2,AGP1 GFP CP2,others
CSc1ncnc2[nH]ccc12,.,.,.,.,.,112,.,.,.,.,.,
O=c1cc(-c2ccccc2)cc(-c2ccccc2)n1O,89,99,194*,69,97,100,137,189*,70,125,63,Yeast autofluor=1.2
Cc1ccccc1/C=C\c1nc2ccccc2c(=O)[nH]1,89,98,100,93,101,99,.,.,.,.,.,
COc1cc(OC)c(OC)cc1CN1CCN(Cc2cccn2C)CC1,95,100,95,95,96,99,.,.,.,.,.,
O=C(Sc1cccc2cccnc12)c1ccccc1Br,82,94,166*,89,105,100,.,.,.,.,.,Yeast autofluor=0.21
Cc1ccc(CN2C(=O)[C@H]3Cc4c([nH]c5ccccc45)C(C)(C)N3C2=O)cc1,93,104,156*,87,98,102,103,102,98,102,96,
COC(=O)CCC(=O)OC1(C)C(=O)C2=COC(c3ccc(OC)cc3)=CC2=C(Br)C1=O (configuration not stated),18,39*,127,49,79,.,151*,129,72,108,43,Yeast autofluor=2.2
Cc1ccc(C(=O)Nc2ccncc2)cc1S(=O)(=O)N1CCCCC1,.,.,.,.,.,106,.,.,.,.,.,
Cc1cc([N+](=O)[O-])ccc1NC(=O)c1cc2ccccc2o1,90,96,91,93,97,98,.,.,.,.,.,
COC1=C(N)C(=O)c2nc(-c3nc(C(=O)O)c(C)c(-c4ccc(OC)c(OC)c4O)c3N)ccc2C1=O,67,60,218*,71,132,.,309*,252*,95,349*,98,
C[C@H](CO)N1C[C@H](C)[C@H](CN(C)Cc2cncnc2)Oc2ncc(C#CC3(O)CCCC3)cc2C1=O,.,.,.,.,.,93,.,.,.,.,.,
Cc1cc(C)c(C(=O)N2CCCC(Nc3ccc(F)cc3)C2)o1 (configuration not stated),59,67,201*,74,85,110,95,96,102,107,98,
COCCNc1nc(-c2cc(C(=O)Nc3ccccc3)on2)cc(C(C)C)n1,70,88,133,62,92,.,103,102,98,96,101,
COC(=O)c1ccccc1C(=O)N(c1ccccc1)c1ccccc1,104,94,112,91,98,.,.,.,.,.,.,
CCc1ccc2c(c1)/C(=N/N(C)C(=S)NC)C(=O)N2,101,95,104,90,106,84,.,.,.,.,.,
Cc1nnc(N2CCC(C(=O)N3CCCCC3)CC2)c2nn(-c3ccc(Cl)cc3)c(C)c12,95,97,96,99,115,102,.,.,.,.,.,
O=Nc1c(-c2cccc([N+](=O)[O-])c2)nc2ncccn12,65,63,138,61,91,.,139,148,67,107,82,
CC(Sc1nnc(N)s1)C(=O)NCc1ccc2c(c1)OCO2 (configuration not stated),105,104,103,101,110,80,.,.,.,.,.,
COC(=O)c1ccc(CSc2nc3c(c(=O)n2-c2ccc(C)cc2)SCC3)o1,103,80,172*,96,101,101,91,89,99,99,96,
COc1ccccc1S(=O)(=O)N(C)C[C@H]1OCc2cnnn2CCCC(=O)N([C@H](C)CO)C[C@@H]1C,.,.,.,.,.,106,.,.,.,.,.,
O=C(Nc1ccc2c(c1)OCCO2)c1ccc(Cl)c([N+](=O)[O-])c1,92,91,158*,76,86,96,105,103,97,93,97,
CC1CCN(S(=O)(=O)N2CCCC(C(=O)NCc3ccc(F)cc3)C2)CC1 (configuration not stated),18,63,91,101,147,99,101,101,98,106,100,
Cc1ccc(C(=O)NCC(=O)Nc2ccc(S(=O)(=O)Nc3cc(C)nc(C)n3)cc2)cc1,101,85,153*,96,104,98,100,98,101,103,98,
CCN(CC(=O)Nc1ccc(OC)cc1)C(=O)C1CC(=O)N(Cc2ccccc2)C1 (configuration not stated),.,.,.,.,.,97,.,.,.,.,.,
CCOC(=O)CC(NS(=O)(=O)c1ccc2[nH]cc(C(=O)O)c(=O)c2c1)c1ccc(OCC)c(OC)c1 (configuration not stated),103,102,104,107,104,96,.,.,.,.,.,
O=C(CN1C(=O)NC(Cc2c[nH]c3ccccc23)C1=O)Nc1ccc(Br)cc1F (configuration not stated),102,103,102,105,101,87,.,.,.,.,.,
CCCNC(=O)C(Cc1ccc(I)cc1)NC(=O)c1ccc(C#N)cc1 (configuration not stated),93,92,94,94,87,101,.,.,.,.,.,
O=C(CSc1nc2ccsc2c(=O)n1CC1CCC(C(=O)O)CC1)c1ccc(Cl)cc1 (configuration not stated),99,96,111,94,101,103,.,.,.,.,.,
O=C1NC(=Nc2ccccc2Cl)S/C1=C\c1cccc([N+](=O)[O-])c1,71,89,152*,79,82,101,142,98,92,121,83,
